Sampled rows, rich in hits. Any-hit rate of the full collection: about 11%.
AMA1-RON2 inh = AMA1-RON2 (P. falciparum) interaction inhibition; hit rate 0.2% among 360,000; Potency, µM (highest dose often 58.2 µM), without a hit: at the highest dose activity change, negative = inhibition, usual class: inhibitors; AID 720542; AlphaScreen AMA1-biotinylated RON2 peptide binding;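 note: 0% = vehicle wells and -100% = peptide control; nearly all actives have a fitted effect of over 45% in size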
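AMA1 (3D7) with his tag at 25 nM final met compounds first, then biotinylated RON2 peptide at 25 nM; detection used donor plus acceptor beads, 10 µg/mL apiece, read by AlphaScreen after 30 min at room temperature.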
AmpC inh no detg = blocks E. coli AmpC beta-lactamase in detergent-free assay; hit rate 0.52% among 330,000; Potency, µM (series often up to 57.1 µM), for the others: top-dose activity change, negative = inhibition, actives largely listed as inhibitors; P00811; AmpC nitrocefin hydrolysis, absorbance 480 nm, 0.0001% Triton; AID 485341;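 note: plate controls were no compound for no effect and no enzyme for full effect; nearly all actives have a fitted effect of over 20% in size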
Target sequence (P00811 whole entry, looked up): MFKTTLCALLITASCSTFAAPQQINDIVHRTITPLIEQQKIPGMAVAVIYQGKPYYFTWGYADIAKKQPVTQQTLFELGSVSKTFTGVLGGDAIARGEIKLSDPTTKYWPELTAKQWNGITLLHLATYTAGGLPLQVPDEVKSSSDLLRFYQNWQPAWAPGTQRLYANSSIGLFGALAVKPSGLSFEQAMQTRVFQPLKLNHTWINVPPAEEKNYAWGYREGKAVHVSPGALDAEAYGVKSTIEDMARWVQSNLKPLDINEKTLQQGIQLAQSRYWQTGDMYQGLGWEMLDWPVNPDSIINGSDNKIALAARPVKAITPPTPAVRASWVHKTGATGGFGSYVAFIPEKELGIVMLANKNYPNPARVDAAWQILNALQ
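20 mM phosphate pH 7.0 + 0.01% (detergent screen) or 0.0001% Triton X-100; 5.3 nM AmpC reagent; cpd preinc 15 min RT; nitrocefin (800 uM stock) to start; A480 q20 s × 4 min; Activity was normalised to no-enzyme and no-compound control wells.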
HCV inhibitor = inhibitors of hepatitis C virus infection; hit rate 3.4% among 340,000; Huh7.5.1 HCVcc-Cre infection, luciferase reporter, 44 h; AID 651820; Potency, µM (doses to about 41.8 µM), for inactives: at the top dose activity change, negative = inhibition, usual class: inhibitors
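Compounds are dispensed onto cells plated 4 h earlier at 1,000 per well, with HCVcc-Cre virus (about 0.5 moi) added next. Following 44 h of culture, luminescent signal is measured for 15 sec after 15 min with substrate at room temperature.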
Pf growth 96h = inhibits malaria parasite growth, 96 h | hit rate 6.9% among 320,000 | Potency, µM (highest dose often 28.7 µM), inactives show at the top dose activity change, negative = inhibition, most hits filed as inhibitors | P. falciparum luciferase reporter growth, 96 h | AID 504834
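Two parasite generations (96 h, 37 C, 5% CO2) of compound exposure in infected erythrocytes (0.05% parasitemia, 2% hematocrit). Luciferase-reporter P. falciparum; decreased luminescence indicates inhibited growth, aimed at apicoplast-acting delayed death.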
AmpC detergent = blocks E. coli AmpC beta-lactamase in detergent assay | P00811 | AmpC hydrolysis of nitrocefin, absorbance 480 nm, 0.01% Triton | hit rate 0.041% among 370,000 | Potency, µM (titrated, usually from 114 µM), inactives show at the top dose activity change, negative = inhibition, actives largely listed as inhibitors;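 note: 0% = no-compound wells and -100% = no-enzyme wells; nearly all actives have a fitted effect of over 25% in size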
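AmpC (5.3 nM in the dispensed reagent) in 20 mM phosphate pH 7.0 with 0.01% (detergent screen) or 0.0001% Triton X-100 was preincubated with compounds for 15 min at room temperature. Nitrocefin was then added from an 800 uM solution, and hydrolysis was followed at 480 nm.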
Pf growth 48h = inhibits P. falciparum growth in the first generation, 48 h. P. falciparum luciferase growth in erythrocytes, 48 h. AID 504832. hit rate 5.9% among 310,000. Potency, µM (top dose mostly 28.7 µM), without a hit: top-dose activity change, negative = inhibition, usual class: inhibitors
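Luciferase-expressing parasites in RBCs, 2% Hct / 0.1% parasitemia final; RPMI 1640 + 0.5% Albumax; 37 C, 5% CO2, one generation; luminescence read-out, lower signal = inhibition.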
* hit, by the source's call; ? = inconclusive; nt = not tested or not shown; ! = a repeat was not active; [ ] = another dose, or the depositor's remark. Calls come from the whole dose curve; as a rule, active = well fitted curve in the direction sought with a large enough effect; inconclusive = small, poorly fitted or top-dose-only effect, or another doubt; inactive = no such curve, though single readings can be large; an effect the other way counts as inactive or inconclusive. Unless noted, % is set by controls: 0 for no effect and ±100 for the full control effect; potency is the fitted concentration of half-maximal effect.

SMILES	AMA1-RON2 inh	AmpC inh no detg	HCV inhibitor	Pf growth 96h	AmpC detergent	Pf growth 48h
CCC1=C(OC(=O)N(CC)CC)N2C(=O)OC(=NCCc3c[nH]c4ccccc34)[C@]2(Cc2ccccc2)[C@H]2C1=CC[C@H]1C(=O)N(C)C(=O)[C@H]12	-12%	202%	-29%	12µM*	2%	10µM*
COc1ccc(-c2nn(-c3ccccc3)cc2C(=O)N/N=C/c2ccc([N+](=O)[O-])o2)cc1	0%	-24%	-22%	4%	-7%	2.6µM*
CCOc1ccc(OCCSc2nc3ccccc3c(=O)[nH]2)cc1	1%	-32%	13%	47%	-6%	nt
C/C=C/C(O)c1ccc2ccccc2c1 (stereo not drawn)	nt	-22%	nt	?	3%	-15%
COc1cccc2c1C(CO)N1C(C#N)C3CC(C(=O)O)C(C1C2)N3C (stereo not drawn)	4%	-12%	1.1µM*	?	7%	?
C=CCc1c(C)nc2c(C)cccc2c1SC(=N)N	-22%	-2%	-27%	15µM*	-7%	?
O=C(NC1CCN(Cc2ccccc2)CC1)c1cccc(S(=O)(=O)Nc2ccc(Br)cc2)c1	41%	-16%	?	?	-11%	12µM*
COc1ccc(CCNC(=O)C(=O)NCC(c2ccco2)S(=O)(=O)c2cccs2)cc1 (stereo not drawn)	nt	nt	nt	nt	-1%	nt
CCC(C(=O)NCc1ccccc1Cl)n1nc(C)c2sc3ccccc3c2c1=O (stereo not drawn)	nt	nt	nt	nt	5%	nt
CN(C)CCSc1nc(N)c2c3c(sc2n1)CN(C)CC3	-6%	-22%	0%	?	?	4.1µM*
Cc1ccc(Cl)cc1NC(=S)NCCCSC1CCCCC1	1%	-48%	10µM*	?	7%	-21%
CCC(=O)NC(NC(=S)Nc1ccc(S(N)(=O)=O)cc1)C(Cl)(Cl)Cl (stereo not drawn)	5%	-27%	14%	2.1µM*	-12%	-6%
C=C(C(=O)c1ccccc1)C(C)C(=C)C(=O)c1ccccc1	21%	-20%	14µM*	10µM*	-7%	?
Cc1ccc2c(c1)c(=O)c1ccccc1n2CCCC(=O)Nc1ccc(C)c(C)c1	nt	nt	nt	nt	-7%	nt
CCCn1nc(C(=O)NNC(=O)c2cc(S(=O)(=O)NC)ccc2Br)c2ccccc2c1=O	42%	-36%	-12%	-2%	-12%	3%
COc1ccc(OC)c(Nc2nc(-c3sc(NC(=O)CC(C)C)nc3C)cs2)c1	-14%	-28%	2.8µM*	10µM*	2%	6.6µM*
COc1cccc(Cn2c(CNS(=O)(=O)c3ccc4c(c3)CCCC4)nc3cccnc32)c1	nt	nt	nt	nt	1%	nt
CC(Oc1ccc(Br)cc1)C(=O)Nc1ccc(S(=O)(=O)N(C)C2CCN(C)CC2)cc1 (stereo not drawn)	2%	134%	6.3µM*	?	-18%	?
COc1ccc(NC(=O)N2CCCC(c3nc(-c4ccc(C(C)C)cc4)no3)C2)cc1 (stereo not drawn)	4%	4%	10µM*	8.3µM*	-3%	37%
CC(C)CCn1c(=O)c2sccc2n2c(CCCC(=O)NC(C)c3ccccc3)nnc12 (stereo not drawn)	nt	nt	nt	nt	19%	nt
Cc1ccc(-n2nnnc2SC(C(=O)c2c[nH]c3ccccc23)c2ccccc2)cc1 (stereo not drawn)	-4%	?	-3%	1.5µM*	-11%	?
C#CC[N+](C)(C)CCCCCCCCCCCC	-6%[11.6 µM]	58%	?	0.37µM*	-11%	1.5µM*
Cc1ccnc(NC(=O)C2CCN(S(=O)(=O)c3ccc4c(c3)CC(C)N4C(=O)C3CCC3)CC2)c1 (stereo not drawn)	-5%	46%	?	?	0%	10µM*
CCOc1ccc(NC(=O)c2ccc3nc(C(C)C)oc3c2)cc1	nt	nt	nt	nt	17%	nt
O=C(/C=C/c1ccccc1)NC(=O)c1ccccc1O	-2%	-25%	13%	1.7µM*	-10%	1.3µM*
SMILES	AMA1-RON2 inh	AmpC inh no detg	HCV inhibitor	Pf growth 96h	AmpC detergent	Pf growth 48h
COc1ccc([C@@H]2Sc3cc(OC)ccc3N(CCN(C(C)C)C(C)C)C(=O)[C@H]2OC(C)=O)cc1	-6%	191%	?	?	-3%	12µM*
Cc1ccccc1OCCn1cc(C(=S)N2CCN(C)CC2)c2ccccc21	?	140%	?	?	6%	?
CCOC(=O)c1c(NC(=O)c2ccc(C)cc2)sc2c1CCCCC2	nt	nt	nt	nt	15%	nt
O=C(NC1CCCCCC1)C1CCN(S(=O)(=O)c2ccccc2)CC1	-6%	-8%	3%	2.9µM*	-16%	-1%
COc1ccccc1CNC(=O)C(C)n1c(=O)cc(C(F)(F)F)c2c(C)nn(C)c21 (stereo not drawn)	nt	nt	nt	nt	27%	nt
C=CCN(CC(=O)NCC1CCCO1)C(=O)CCC(=O)Nc1cc(C)on1 (stereo not drawn)	2%	1%	20%	?	0%	26%
CCn1c(C)[n+](Cc2ccccc2)c2ccc(C(=O)OC)cc21	-23%	-7%	7%	4%	2%	?
CCOc1cc(CNc2ccc(Br)cc2)cc(Br)c1OCC(=O)NC(C)(C)C	?	-9%	?	nt	10%	?
Cc1ccc(CCNC(=O)c2c3c(nc4ccccc24)C(=O)N(C2CCCCC2)C3)cc1	nt	nt	nt	nt	19%	nt
CC(C)c1ncc([N+](=O)[O-])n1C	nt	nt	nt	0%	nt	-2%
CC(=O)c1cccc(NC(=S)NCCCCc2ccccc2)c1	16%	-35%	0%	9.3µM*	-5%	-22%
CCOC(=O)C1=C(C)NC(C)=C(C(=O)OC)C1c1ccco1 (stereo not drawn)	7%	2%	-10%	13µM*	10%	?
COc1ccc(-c2cc3nc(C)c(CCC(=O)N4CCN(c5ccccc5F)CC4)c(C)n3n2)c(OC)c1	nt	nt	nt	nt	-7%	nt
CCCCN(C(=O)CSCC(=O)Nc1cccc(C)c1)c1c(N)n(CCCC)c(=O)[nH]c1=O	-3%	37%	-3%	?	0%	-25%
O=c1c2ccccc2n(Cc2ccc(F)cc2)c(=O)n1C1CCCC1	-1%	-27%	-25%	13µM*	?	?
N#Cc1cc(S(=O)(=O)c2ccc(F)cc2)c(N)[nH]c1=O	-8%	-28%	11%	?	-3%	22%[1.15 µM]
CC[N+]1=C(C)C(C)(C)c2cc(C)ccc21	-12%	-12%	13µM*	7%	-4%	?
CC1CC(C)CN(CC(O)COCCOc2ccc(Br)cc2)C1 (stereo not drawn)	-3%	10%	?	?	?	9.3µM*
Cc1ccc(C(C(=O)NC2CCCCC2)N(C)Cc2ccccc2)cc1 (stereo not drawn)	nt	nt	nt	nt	-2%	nt
CCCCSc1nc2c(cc1C#N)CCC2	37%	-11%	22µM*	?	-5%	?
CCc1ccccc1NC(=O)CNC(=O)c1cccc(S(=O)(=O)N2CCN(Cc3ccccc3)CC2)c1	-21%	-4%	10µM*	-19%	?	?
